According to PubChem BioAssay AID588342 (National Center for Advancing Translational Sciences (NCATS), 2011):
In all, about 360,000 compounds went through this assay and about 25,000 (6.9%) were called active. Entries that show only a call come without a potency. Not shown: some 9% with an inconclusive outcome. The call rests on the fitted dose curve; in most records, active means well fitted inhibition curve with a large enough effect; inconclusive means small, poorly fitted or top-dose-only effect; inactive means flat fitted curve, though single readings scatter. For the sample, actives were picked, then their nearest neighbours and some compounds at random.

biological target: Luciferin 4-monooxygenase (Photinus pyralis) (UniProt P08659); experiment: qHTS profiling assay for firefly luciferase inhibitor/activator using purifed enzyme and Km concentrations of substrates (counterscreen for miR-21 project); conditions: purified FLuc, luminescence inhibition; series mostly up to 57.5 µM; further: nearly all actives have a fitted effect of over 55% in size
Sequence (P08659 whole entry, looked up): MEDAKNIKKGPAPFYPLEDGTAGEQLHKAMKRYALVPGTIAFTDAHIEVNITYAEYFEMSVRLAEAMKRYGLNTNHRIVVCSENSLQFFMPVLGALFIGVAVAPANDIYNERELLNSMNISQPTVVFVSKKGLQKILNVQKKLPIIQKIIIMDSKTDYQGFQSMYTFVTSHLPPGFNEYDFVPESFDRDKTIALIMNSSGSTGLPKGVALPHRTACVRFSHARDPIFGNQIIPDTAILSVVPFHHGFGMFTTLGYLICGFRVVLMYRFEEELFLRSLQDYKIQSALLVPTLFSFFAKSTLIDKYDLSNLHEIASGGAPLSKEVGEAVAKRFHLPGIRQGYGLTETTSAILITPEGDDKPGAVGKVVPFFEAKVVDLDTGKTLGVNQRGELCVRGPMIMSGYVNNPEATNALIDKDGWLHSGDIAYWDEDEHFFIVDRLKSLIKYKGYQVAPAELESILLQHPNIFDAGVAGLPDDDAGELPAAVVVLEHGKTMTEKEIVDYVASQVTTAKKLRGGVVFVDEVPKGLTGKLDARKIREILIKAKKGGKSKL
Summary of the method: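 Purified P. pyralis luciferase (10nM final) with 10uM D-luciferin and 10uM ATP (Km levels) in 50mM Tris acetate pH 7.5, 10mM Mg acetate, 0.01% Tween-20, 0.05% BSA; qHTS 6-point titration, ~60 µM downward; luminescence read.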
Potency means the concentration at half of the fitted maximal effect.

| Compound | Potency |
| --- | --- |
| CSc1nc(=O)c2c(n1C)NC(=O)CC2c1ccccc1OC(C)C (stereo not given) | inactive |
| CN1C(C(=O)NCc2ccco2)CC2Cn3c(nc4ccccc43)C21 (stereo not given) | inactive |
| COc1ccc(-n2c(-c3ccc(OC)c(OC)c3)n[nH]c2=S)cc1 | inactive |
| O=C(NNC(=O)c1cccnc1)Nc1ccccc1 | inactive |
| O=S(=O)(Nc1ccccc1N1CCOCC1)c1ccc(Cl)s1 | inactive |
| CC(=O)N/C(=C\c1ccc(F)cc1)C(=O)NC(Cc1ccccc1)C(=O)O (stereo not given) | inactive |
| CCN(c1cccc(C)c1)S(=O)(=O)c1ccc(-c2coc(C)n2)cc1 | inactive |
| Cc1ccc(NC(=O)CCNC(=O)c2ccc([N+](=O)[O-])cc2)cc1S(=O)(=O)N1CCOCC1 | inactive |
| Cc1nc2c(-c3ccccc3)c(C)[nH]n2c(=O)c1Cl | inactive |
| CN(CC(=O)NC(=O)Nc1ccccc1F)Cc1ccccc1 | inactive |
| CC(=O)Oc1ccc(C(=O)Nc2nccs2)cc1 | 10.7 µM (active) |
| COC(=O)c1cccc(Cn2nnc3sc4c(c3c2=O)CCC(C(C)(C)C)C4)c1 (stereo not given) | inactive |
| CC(C(=O)NC1CCCCC1)N1C(=O)c2cccc3cccc1c23 (stereo not given) | inactive |
| COc1cccc(CC(=O)Nc2ccc(-c3csc(C)n3)cc2)c1 | 16.9 µM (active) |
| O=C(CS(=O)(=O)c1cccc2nsnc12)N1CCN(c2cccc(Cl)c2)CC1 | inactive |
| CCOc1ccccc1C(=O)NCc1ccc2c(c1)CCN2C(=O)c1ccc(F)cc1 | inactive |
| CC(=O)Oc1ccc(N(C(C)=O)S(=O)(=O)c2ccc3ccccc3c2)cc1Br | inactive |
| COc1ccc(C2CC(c3cccs3)=NN2c2nc(C)c(C(C)=O)s2)cc1OC (stereo not given) | inactive |
| O=C(Nc1ccccc1C(F)(F)F)c1cc(-c2ccc(O)cc2)on1 | 26.9 µM (active) |
| Cc1ccc(C(=O)Nc2ccn(C)n2)cc1 | inactive |
| O=C(CN(c1cc(C(F)(F)F)ccc1Cl)S(=O)(=O)c1ccccc1)NCc1cccnc1 | inactive |
| O=C(NCc1ccccc1)C1CCN(C(=O)Cc2ccccc2)CC1 | inactive |
| COc1ccc(Cl)cc1NC(=O)CN(C)C(=O)c1ccc2n[nH]nc2c1 | inactive |
| CCOC(=O)CCCN1CC(O)=C(c2nc3ccccc3s2)C1=N | inactive |
| COC(=O)c1cccc(NC(=O)c2cccc(N3C(=O)CCC3=O)c2)c1 | inactive |
| CC(=O)c1c(C)n(S(=O)(=O)c2ccc(Cl)cc2)c2ccc(NS(=O)(=O)c3ccc(Cl)cc3)cc12 | inactive |
| Cc1ccc(-c2nnc(SCC(=O)N/N=C/c3cccs3)n2-c2ccc(C)cc2)cc1 | inactive |

| Compound | Potency |
| --- | --- |
| Cc1nn(CC(=O)O)c(=O)c2cc3cc(F)ccc3n12 | inactive |
| O=C(Nc1ccc2c(c1)CCC2)c1ccc(Br)s1 | 1.9 µM (active) |
| O=C(CSc1oc(-c2ccco2)nc1S(=O)(=O)c1ccccc1)c1ccc(Cl)cc1 | inactive |
| Cc1ccc(C(=O)COC(=O)CCN2C(=O)C3C4CC(C(Br)C4Br)C3C2=O)cc1 (stereo not given) | inactive |
| CCCN1C(=O)C(O)(CC(=O)c2ccc(CC)cc2)c2cc(Br)ccc21 (stereo not given) | inactive |
| Cc1ccc(C(=O)Nc2ccc(C(=O)O)cc2)cc1S(=O)(=O)Nc1ccccc1 | inactive |
| CCc1cc2c(N3CCN(c4nnc(CC)s4)CC3)ncnc2s1 | inactive |
| COc1ccccc1N=Cc1c(O)c2ccccc2oc1=O | 1.9 µM (active) |
| Cc1ccc(C)c(S(=O)(=O)c2nnn3c2nc(N2CCOCC2)c2sccc23)c1 | inactive |
| O=C(CCc1ccccc1Cl)Nc1ccc(S(=O)(=O)Nc2nccs2)cc1 | inactive |
| CCOc1ccccc1NC(=O)Cc1cccs1 | inactive |
| Cc1ccc(NC(=O)c2nc(S(=O)(=O)Cc3cccc(C)c3)ncc2Cl)cc1 | inactive |
| C/C(CC(=O)Nc1cccc(F)c1)=N\NC(=O)C(=O)NC1CCCCC1 | inactive |
| COc1ccc(NC(=O)C(c2ccccc2)N2Cc3ccccc3C2=O)cc1 (stereo not given) | inactive |
| CCCCCCCCCCCCCCCC(=O)OC/C=C(C)/C=C/C=C(C)/C=C/C1=C(C)CCCC1(C)C | inactive |
| O=C(Nc1cccnc1)c1cccc(S(=O)(=O)N2CCCC2)c1 | inactive |
| CCOc1ccc2nc(NC(=O)CSc3nc4c(c(=O)n(C)c(=O)n4C)n3CC)sc2c1 | inactive |
| C[N+]1(CCNC(=O)/C=N/O)CCCCC1 | inactive |
| C/C(=C\C(=O)c1ccccc1)Nc1cccc(O)c1 | 3.38 µM (active) |
| Cc1cccc(/C(N)=N/OC(=O)c2ccccc2Cl)c1 | 0.757 µM (active) |
| Clc1ccc(-c2cc(-c3ccccn3)on2)c(Cl)c1 | 0.0757 µM (active) |
| COc1ccc2c(c1)CCC/C2=N\OC(=O)c1ccccc1F | 12 µM (active) |
| CN1CCC(=NNC(=O)c2ccc(N(Cc3ccc(Cl)cc3)S(C)(=O)=O)cc2)CC1 | inactive |
| CC(C(=O)N1CCc2ccccc21)N(C)CC(=O)Nc1ccc(F)cc1 (stereo not given) | inactive |
| COC(=O)C(C)Oc1ccc2c(c1)O/C(=C\c1cccc(Br)c1)C2=O (stereo not given) | inactive |
| CC(=C/c1ccccc1)/C=N/NC(=O)c1cc(C)oc1C | 1.35 µM (active) |
| O=C(/C=C/c1cn(CC(O)CN2CCc3ccccc32)c2ccccc12)c1ccc(Br)cc1 (stereo not given) | inactive |

| Compound | Potency |
| --- | --- |
| CN(C(=O)C1CCOC1)c1nnc(-c2cccnc2)s1 (stereo not given) | inactive |
| CN(CC(=O)NCC(c1ccccc1)N1CCCC1)S(=O)(=O)c1ccc(Cl)cc1 (stereo not given) | inactive |
| Cc1cccc(-c2oc3ccc(-c4ccc5c(c4)OCO5)cc3c2C#Cc2cncn2C)c1 | inactive |
| CSCCC(C(=O)NC1=NCCS1)N1C(=O)c2ccccc2C1=O (stereo not given) | inactive |
| O=C(CCN1C(=O)c2ccccc2C1=O)C1=NN[C@@H]2C(=O)N(c3ccc(F)cc3)C(=O)[C@H]12 | inactive |
| O=C1C=C(c2cccc(Cl)c2)C[C@@H](c2ccc(F)cc2)C1 | inactive |
| O=C(CC1N=C2c3ccccc3N=C(SCc3ccc(F)cc3)N2C1=O)NCc1cccs1 (stereo not given) | inactive |
| COc1ccc(C(=O)NC(Cc2ccc(OC(=O)c3ccc(OC)cc3)cc2)C(=O)O)cc1 (stereo not given) | 12 µM (active) |
| Cc1[nH]c2ccccc2c1SCC(=O)Nc1nccs1 | 23.9 µM (active) |
| O=C(CCNC(=O)c1ccc(Br)cc1)NCC(c1ccco1)N1CCCCC1 (stereo not given) | inactive |
| Cc1cc(C)cc(OCC(=O)NNC(=O)CCN2C(=O)c3ccccc3C2=O)c1 | inactive |
| O=C(CSc1ncc(CO)n1Cc1ccc(Cl)cc1)NCc1ccc(F)cc1 | inactive |
| CC1CCN(S(=O)(=O)c2ccc3c(c2)N(CC(=O)NCc2ccccc2Cl)C(=O)CO3)CC1 | inactive |
| COc1cc(C(=O)N2CCC(c3ccncc3)CC2)cc(OC)c1OC | inactive |
| Cc1ccc(C)c(-n2cc(CN3CCN(C(=O)c4ncn[nH]4)CC3)c(-c3ccccc3)n2)c1 | inactive |
| CCCn1nc(C(=O)N2CCCc3ccccc32)c2ccccc2c1=O | inactive |
| CCOc1ccc(C(=O)Nc2cccc(SC)c2)cc1 | 6.01 µM (active) |
| Cc1c(-c2cccc(NC(=O)C(C)(C)C)c2)nc2ncccn12 | inactive |
| CCOc1ccc(S(=O)(=O)N2CCC(C(=O)NCC(=O)Nc3cccc(Cl)c3C)CC2)cc1 | inactive |
| CC(=O)NC1C(Oc2ccc(C)cc2)OC2COC(c3ccco3)OC2C1O (stereo not given) | inactive |
| CCOC(=O)c1cccc(NC(=O)CCOc2ccccc2)c1 | inactive |
| CCC(=O)NC(=S)Nc1ccc(NC(=O)c2ccco2)c(Cl)c1 | inactive |
| CCOc1ccc(-c2nonc2NC(=O)c2oc3ccc(C)cc3c2C)cc1OCC | inactive |
| CCc1noc(C)c1C(=O)Nc1nc(-c2ccccc2)cs1 | 19 µM (active) |
| O=C(CNS(=O)(=O)c1ccc2ccccc2c1)Nc1ccc(F)c(F)c1F | inactive |
| Cc1ccc(F)cc1S(=O)(=O)Nc1cccc(C(=O)N2CCCC(C(N)=O)C2)c1 (stereo not given) | inactive |
| CC(C)(C)NS(=O)(=O)c1ccc(NC(=O)NC2CCCCC2)cc1 | inactive |

| Compound | Potency |
| --- | --- |
| COc1ccc2oc(=N)c(C(=O)Nc3ccc(Br)cc3)cc2c1 | inactive |
| Cc1cc(C)c(CN2CCN(C(=O)Cn3ccc(NC(=O)OCc4ccccc4)nc3=O)CC2)c(C)c1 | inactive |
| COc1ccc(NC(=O)c2cccc3c2C(=O)N(CC2CCCO2)C3)cc1OC (stereo not given) | 26.9 µM (active) |
| COc1ccc2c(c1)CCc1cn3ncc(C#N)c3nc1-2 | inactive |
| CC1CCCN(c2csc3ccc(F)cc3c2=O)C1 (stereo not given) | 6.01 µM (active) |
| COc1ccc(CNC(=O)C(C)n2nc(C)c3c(C)n(-c4ccccc4)nc3c2=O)c(OC)c1 (stereo not given) | inactive |
| Cc1cc2ccccc2n1CCNC(=O)c1ccc(F)cc1 | inactive |
| CC(=O)c1cccc(NC(=S)N2CCCC2)c1 | inactive |
| O=C1N=C(N2CCOCC2)CS1 | inactive |
| CCC(C)c1ccc(NC(=S)N2CCCC2)cc1 (stereo not given) | 15.1 µM (active) |
| O=C(CSc1nnc(-c2ccccc2F)o1)Nc1cccc(C(F)(F)F)c1 | inactive |
| Cc1ccc2c(=O)cc(C(=O)Nc3sc4c(c3C(=O)NCc3cccnc3)CCCC4)oc2c1 | inactive |
| Cc1cc(C)n(CCNS(=O)(=O)c2ccc(Cl)cc2)n1 | inactive |
| CCNC(=O)CC1C(=O)N(c2ccc(OC)cc2)C(=O)N1CCOC (stereo not given) | inactive |
| CCOC(=O)C(Cc1ccccc1)NC(=O)CCc1c(C)nc2c(c(C)nn2-c2ccc(C)c(C)c2)c1C (stereo not given) | inactive |
| CCc1ccc(-c2cc(C(=O)NN3CCN(C)CC3)c3ccccc3n2)cc1 | 2.69 µM (active) |
| CCN(C(=O)CSc1ncn[nH]1)c1cccc2ccccc12 | inactive |
| CCOC(=O)C(Cc1ccccc1)NC(=O)CCC(=O)c1ccc(OC)cc1 (stereo not given) | inactive |
| COc1ccc(S(=O)(=O)n2cnc3ccccc32)c(C)c1 | inactive |
| CCCSc1nsc(N)n1 | inactive |
| O=C(OCC(O)C(O)COC(=O)c1ccccc1)c1ccccc1 (stereo not given) | inactive |
| Cc1ccc(C)c(N2CCN(C(=O)Cn3nc(C)c4sc5ccccc5c4c3=O)CC2)c1 | inactive |
| CC1CCN(C(=O)COC(=O)c2cc(=O)[nH]c3ccccc23)CC1 | 10.7 µM (active) |
| CCOC(=O)c1ccc(-c2ccc(C(=O)Nc3cccnc3)o2)cc1 | 15.1 µM (active) |
